Assay outcomes as filed in PubChem BioAssay.
This is a sample that favours compounds with a hit; in the whole collection about 4.3% have one here.
CHOP inhibitor – blocks CHOP induction under ER stress | CHO-K1 CHOP-promoter luciferase, tunicamycin-induced, 15-18 h | inhibition, % at 10 µM | hit rate 3.8% among 220,000;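 active = compounds that reduced the stress-induced luciferase reporter signal by more than about 70% of percent inhibition, limit read from the data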;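 also: 0% = tunicamycin plus vehicle and 100% = wells without tunicamycin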
TRPM1 prom inh – inhibitors of MITF-driven TRPM1 promoter in melanoma cells | hit rate 0.83% among 330,000 | inhibition, % at 12.5 µM | AID 488899 | SK-MEL-5 TRPM1 promoter luciferase, 24 h;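 active = mean inhibition across replicates of 60% or more, whatever share of single replicates reaches that level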
KKLEB cytotox – reduces viability of KKLEB cystic fibrosis airway cells | activity change (cytotoxicity), % at 5 µM | AID 602141 | KKLEB CF airway cells viability, ATPlite luminescence, overnight; stronger effect = lower value; cells stimulated with P. aeruginosa culture filtrate | hit rate 0.36% among 360,000;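 active = corrected activity change at or below -50% at 5 µM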
HIF-2a inh – HIF-2a inhibition. AID 624352. hit rate 0.72% among 360,000. inhibition, % at 18.8 µM. 786-0 RCC cells HIF-2a reporter, luciferase luminescence, overnight;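 active = inhibition of the luminescence signal of 40% or more relative to plate controls, in a single-dose primary screen at 18.75 µM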
CF NFkB block – cystic fibrosis NF-kB activation inhibition; KKLEB NF-kB-GFP reporter, PAF-induced, GFP fluorescence overnight; inhibition, % at 5 µM; hit rate 0.86% among 360,000;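 active = at least 50% inhibition at 5 µM, scaled per plate between neutral and stimulator controls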;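 also: PAF is a Pseudomonas aeruginosa culture filtrate used as stimulus; plate controls were PAF-stimulated DMSO wells for no effect and unstimulated DMSO wells for full effect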
Peg3 prom inh – Peg3 promoter activity inhibition; HeLa PEG-Prom luciferase reporter, luminescence, overnight; inhibition, % at 20 µM; hit rate 1.7% among 360,000; AID 588405;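 active = inhibition of at least 50% at 20 µM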
An asterisk follows results filed as active; / = not tested or not shown.

SMILES | CHOP inhibitor | TRPM1 prom inh | KKLEB cytotox | HIF-2a inh | CF NFkB block | Peg3 prom inh
NS(=O)(=O)c1ccc(N2N=C(c3ccccc3)CC2c2ccccc2)cc1 (configuration not stated) | 81* | -3 | 32 | 17 | 3 | 11
COc1ccc(OCC(O)CNc2ccc(Br)cc2)cc1 (configuration not stated) | 86* | 0 | -1 | -5 | 9 | 4
COc1ccc(-c2cn[nH]c2N)c(OC)c1 | 33 | 2 | -20 | 9 | 64* | 11
CCOC(=O)c1cc2c(ccn2C)n1CC(=O)N(Cc1ccccc1)c1ccc(F)cc1 | 70* | 15 | 0 | 7 | 3 | 15
O=c1cc(CCl)nc2sc3ccccc3n12 | -77 | -10 | 0 | -17 | 14 | 18
CN(C)CCCN(C(=O)c1ccc(S(=O)(=O)N(C)C)cc1)c1nc2cc3c(cc2s1)OCO3 | 11 | 13 | -16 | -16 | -28 | -12
CC1(C)C(=O)Nc2ccccc2N1C(=O)COC(=O)CNS(=O)(=O)c1ccc(Br)cc1Cl | / | 0 | -7 | 2 | -8 | -7
Cn1ncc(Cl)c1C(=O)N1CCN(c2ccc(Cl)c(Cl)c2)CC1 | / | -5 | 18 | 3 | -21 | 17
CCc1cc(C(=O)NC2CCCN(Cc3ccccc3F)C2)n(C)n1 (configuration not stated) | / | 12 | -12 | 9 | 9 | 8
Cc1cc(C)cc(N2C(=O)CSC2c2ccccn2)c1 (configuration not stated) | -1 | 13 | 0 | 0 | 10 | 16
CN1CCN(c2nc(-c3ccc(Cl)cc3)nc3ccccc23)CC1 | / | -13 | -21 | 4 | 6 | 29
CC[n+]1c(C=C2C=C(C)OC(C)=C2)sc2ccccc21 | 23 | 74* | -5 | 2 | -22 | 28
NC(Cc1ccc(C(F)(F)F)cc1)c1csc(Nc2ccc(S(N)(=O)=O)cc2)n1 (configuration not stated) | / | / | -9 | 5 | 1 | 32
COc1ccc(-c2nn(CCC#N)cc2C(=O)Nc2cccc(C(=O)O)c2)cc1[N+](=O)[O-] | / | 14 | 3 | 10 | 1 | -99
CC(=O)N/N=C\c1ccccc1OC/C=C/c1ccccc1 | / | -81 | 7 | -104 | -28 | -262
O=C(c1cc(-c2ccc(Cl)cc2)n(-c2ccc(Cl)cc2)n1)N1CCOCC1 | 73* | 28 | 2 | 19 | 6 | -5
COc1ccc2oc(C(=O)OCC(=O)Nc3ccc(C)c(S(=O)(=O)N4CCOCC4)c3)c(C)c2c1 | / | / | -6 | -40 | 1 | -24
CSc1ccc(/C=N/NC(=O)CNc2cccc3ccccc23)cc1 | 94* | 10 | 17 | -5 | -4 | 9
Cn1c(=O)c([N+](=O)[O-])c(-n2cnc3ccccc32)c2ccccc21 | 74* | 13 | -6 | 34 | -8 | 21
COc1ccc(C(C#N)=C2C=CC(=NO)C=C2)cc1 | 15 | -2 | -2 | -40 | 26 | 19
NC(Cc1ccc(F)cc1)c1csc(Nc2ccc(C(=O)c3ccccc3)cc2)n1 (configuration not stated) | / | / | -38 | -7 | 41 | 91*
Cc1cc2ncn(/N=C/c3ccc([N+](=O)[O-])o3)c2cc1C | -53 | 85* | -28 | -63 | 4 | 47
O=c1[nH]c(C2C3CC4CC(C3)CC2C4)nc2ccccc12 (configuration not stated) | 73* | -2 | 1 | 15 | 2 | 7
CCOC(=O)c1c(C)[nH]c(C(=O)OCC(=O)c2ccc3c(c2)NC(=O)CO3)c1C | / | 0 | -1 | -9 | 10 | -9
COc1cc2cc(C(c3nnnn3C3CCCCC3)N(C)C3CCCCC3)c(=O)[nH]c2cc1OC (configuration not stated) | 84* | -4 | 11 | -10 | -16 | 5
SMILES | CHOP inhibitor | TRPM1 prom inh | KKLEB cytotox | HIF-2a inh | CF NFkB block | Peg3 prom inh
C[C@H](CO)N1C[C@H](C)[C@@H](CN(C)S(=O)(=O)c2ccc(F)cc2)Oc2ccc(NC(=O)Nc3ccc(C(F)(F)F)cc3)cc2C1=O | / | 1 | -13 | 3 | 18 | 30
CCCNC(=O)c1cc(C2CCCCN2S(C)(=O)=O)on1 (configuration not stated) | / | / | 0 | -2 | 15 | -13
N=c1c2c(n(Cc3ccc(Br)cc3)c3c1CCC3)CCCC2 | 10 | 65* | -59* | 15 | 45 | 22
O=C(Nc1ccc(F)cc1)C1C2CCC3C(CCC21)C3(Cl)Cl (configuration not stated) | 31 | -19 | 10 | -14 | -10 | -8
O=C(COc1ccc(Cl)cc1Cl)NN=C1c2ccccc2-c2ccccc21 | 85* | 13 | -18 | -10 | 11 | 25
CC(CC(=O)N1CCc2ccccc21)n1cccn1 (configuration not stated) | / | 7 | 11 | -41 | -35 | -29
Cc1cc(C(C)(C)C)oc1C(=O)NCCCNC(=O)c1oc(C(C)(C)C)cc1C | 96* | 4 | 1 | 10 | 10 | 9
COc1ccc(NC(=O)c2cccc3c2C(=O)c2ccc(-c4ccc(F)cc4OCc4ccccc4)cc2S3(=O)=O)cc1 | / | 3 | -57* | -31 | 46 | 47
Brc1cccc(-c2nnc(-c3ccccc3)o2)c1 | 75* | -43 | -12 | -139 | 5 | -225
O=C(NC1CCCCC1)C(CCc1ccccc1)N1CCc2ccccc2C1 (configuration not stated) | / | / | -20 | -1 | 8 | 5
CCN1CCN(c2ccc(Nc3ccnc4ccccc34)cc2)CC1 | / | 64* | -18 | 20 | 35 | 61*
CC(C)(C)C(=O)/C=c1\[nH]c(=O)/c(=C\c2ccc(F)cc2)s1 | 81* | -12 | -7 | -23 | 6 | -14
COCCN1C[C@@H](CO)O[C@@H](n2cnc3c(NCC(C)C)ncnc32)C1 | / | / | -2 | -6 | 2 | -6
CC1(C)Cc2cccc(OCC(=O)OCC(=O)Nc3ccc(S(N)(=O)=O)cc3)c2O1 | / | / | 5 | 6 | -32 | 9
Cc1cccc(NC(=O)c2ncn3c2C(=O)N[C@@H](C)C3)c1 | / | / | -1 | 8 | 36 | 8
CCOC(=O)C1C(c2ccccc2Cl)NC(=O)N(C)C1(O)C(F)(F)F (configuration not stated) | 70* | -2 | 12 | 5 | -5 | 32
CC(=O)[C@]1(O)Cc2c(O)c3c(c(O)c2[C@@H](O[C@H]2C[C@H](N)[C@H](O)[C@H](C)O2)C1)C(=O)c1ccccc1C3=O | 17 | / | / | / | / | /
CN(C)c1nc(N/N=C\c2ccc(Cl)c([N+](=O)[O-])c2)nc(Nc2ccc(F)cc2)n1 | / | 1 | 5 | -37 | -10 | 65*
Cc1cc(C)c2nc(NCCCNC(=S)NCCCN(C)C)c(C#N)cc2c1 | -1 | -1 | -3 | 9 | 1 | 91*
COc1ccccc1S(=O)(=O)N(C)C[C@@H]1OCc2cnnn2CCCC(=O)N([C@@H](C)CO)C[C@H]1C | / | / | 12 | -3 | -24 | 10
O=C1C=CC2=C3c4cc(O)c(O)cc4CC3(O)COC2=C1O (configuration not stated) | / | 2 | -6 | 7 | 19 | 34
COc1cccc(C(=O)OCC(=O)NC(C)CCc2ccccc2)c1O (configuration not stated) | / | 16 | -7 | 12 | -1 | 6
C=CCn1c(SCC(=O)N(CC)c2c(N)n(Cc3ccccc3)c(=O)[nH]c2=O)nnc1-c1ccccc1OC | / | -2 | 6 | 0 | 10 | -2
CCCCN1CCc2c1nc1ccc(Br)cc1c2N | 3 | 66* | -3 | -75 | -39 | 31
